The source of these data is ChEMBL document CHEMBL3433997, “St. Jude Leishmania screening dataset” (2016).

In general, inhibition refers to the relative decrease from the control value, in per cent.

The target of the first assay is Solute carrier family 2, facilitated glucose transporter member 1 (Homo sapiens) (UniProt P11166). Briefly: ST_JUDE_LEISH: Cytotoxicity at 2uM final concentration against transgenic Leishmania Mexicana promastigotes LmGLUT1 that are glucose transport deficient and complemented with the human glucose transporter GLUT1. Activity is measured by DNA content using SYBR green in vitro. The assay is classed as functional.
Solute carrier family 2, facilitated glucose transporter member 1 (Homo sapiens), sequence (P11166 whole entry): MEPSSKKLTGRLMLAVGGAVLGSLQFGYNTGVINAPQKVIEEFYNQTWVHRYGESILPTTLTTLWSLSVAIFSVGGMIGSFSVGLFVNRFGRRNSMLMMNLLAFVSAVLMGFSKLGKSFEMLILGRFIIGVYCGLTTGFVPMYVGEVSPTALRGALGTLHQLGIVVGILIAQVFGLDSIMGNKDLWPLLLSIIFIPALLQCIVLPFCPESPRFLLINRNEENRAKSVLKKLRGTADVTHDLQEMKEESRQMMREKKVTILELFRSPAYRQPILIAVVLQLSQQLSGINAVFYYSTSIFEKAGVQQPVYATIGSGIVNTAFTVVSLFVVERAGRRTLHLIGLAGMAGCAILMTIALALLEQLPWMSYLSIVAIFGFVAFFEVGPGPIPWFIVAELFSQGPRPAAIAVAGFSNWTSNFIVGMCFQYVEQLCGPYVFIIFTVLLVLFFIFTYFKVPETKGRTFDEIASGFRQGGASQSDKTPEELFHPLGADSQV
With `CC(C)CCN1CCCN(Cc2cccc(NC(=O)c3ccc(Cl)c(Cl)c3)c2)CC1`, the inhibition was -1.69%.

As for `NC1CCN(c2nc(NCCc3ccc(O)cc3)nc(NCc3ccccc3-c3ccc(C(F)(F)F)cc3)n2)CC1`, the inhibition amounted to 4.18%.

For `NC(=O)c1cccc(C(=O)Nc2cccc(-c3ccc(-c4nc5ccccc5[nH]4)s3)c2)c1`, the inhibition came to 1.49%.

Consider `CCCCNC[C@@H](O)[C@H](Cc1ccccc1)NC(=O)c1cc(NCC)cc(N2CCCCS2(=O)=O)c1`, for which the inhibition was 4.19%.

With `CCN1CCN(c2cc(C)c3cc(NC(=O)c4cccc(C(F)(F)F)c4)ccc3n2)CC1`, the inhibition amounted to 3.14%.

Turning to `COC(=O)c1cccc(NC(=O)NCCNc2ccnc(Nc3ccc(F)cc3)n2)c1`, the inhibition was found to be 4.31%.

Regarding `O=C(Nc1cc(F)cc(F)c1)N[C@H]1CCN(CCCCCNC(=O)C2CC2c2ccc(Cl)c(Cl)c2)C1` (stereo not given in full), the inhibition is -0.04%.

Turning to `Cc1ccc(CN2CCN(Cc3cccc(NC(=O)c4ccc5ccccc5c4)c3)CC2)cc1C`, the inhibition was 1.24%.

Turning to `Cc1n[nH]c2cc(Nc3nccc(Nc4ccc(Oc5ccccc5)cc4)n3)ccc12`, the inhibition came to 11.3%.

As to `CN(C(=O)c1cc2c(-c3cncnc3)cccc2[nH]1)c1ccccc1`, the inhibition is 2.07%.

In the case of `COc1ccc2c(c1)nc(CNC(=N)N)n2Cc1ccc(Cl)cc1`, the inhibition came out at 1.63%.

For `CC(C)N(CCOc1ccc2c(c1)N(C(=O)Nc1ccc(Cl)c(Cl)c1)CC2)C(C)C`, the inhibition is -0.91%.

Consider `COc1cccc(C(=O)OC2=C3CCC(=O)C3(C)CCC2=O)c1` (stereo not given), for which the inhibition worked out at 5.35%.

With `CC1(C)NC(N)=NC(=N)N1OCCCc1ccc(Cl)cc1Cl`, the inhibition was 2.76%.

On to `CC1CN(c2nc(NCCc3ccc(O)cc3)nc(NCc3ccccc3-c3ccc(C(F)(F)F)cc3)n2)CC(C)N1` (stereo not given), for which the inhibition is 4.25%.

As to `N=C(/N=C(/NCCCCCCN/C(=N\C(=N)Nc1ccc(Cl)cc1)N1CCCCC1)N1CCCCC1)Nc1ccc(Cl)cc1`, the inhibition is -2.47%.

As to `Cc1ccc(CN2CCCN(Cc3cccc(NC(=O)c4cc5ccccc5s4)c3)CC2)cc1C`, the inhibition was 0.56%.

Regarding `Cc1cccc2nc(-c3cccc(-c4ccc(NC(=O)C(C)CN5CCOCC5)cc4)c3)[nH]c12` (stereo not given), the inhibition turned out to be 3.62%.

With `COc1ccc(NC(=O)[C@H](CC(C)C)Nc2cc(C)nc(NCCOc3ccccc3)n2)cc1`, the inhibition worked out at 1.07%.

For `Cc1nnsc1C(=O)Nc1cccc(-c2csc(-c3nc4ccccc4[nH]3)c2)c1`, the inhibition is 2.53%.

With `CC(C)NC[C@@H](O)[C@H](Cc1ccccc1)NC(=O)c1cc2c3c(c1)c(C(C)C)cn3CCS(=O)(=O)N2C`, the inhibition is 2.21%.

Turning to `COC(=O)C(Cc1ccccc1)C(CSCc1ccc(OC)cc1)C(=O)N[C@@H](C(=O)OC(C)(C)C)c1ccc(C(C)(C)C)cc1` (stereo not given in full), the inhibition turned out to be 4.24%.

Turning to `COc1ccc(-c2cnc3ccc(N4CCCC4)nn23)cc1OC`, the inhibition is 0.89%.

Consider `COc1ccc2[nH]c(C)cc(=NN=Cc3ccncc3)c2c1`, for which the inhibition is 3.45%.

In the case of `CC(C)CCN1CCCN(Cc2ccc(C(=O)Nc3ccc(F)c(F)c3)cc2)CC1`, the inhibition stood at 4.12%.

Another assay concerns the target Hexose transporter 1 (Plasmodium falciparum) (UniProt O97467). Briefly: ST_JUDE_LEISH: Cytotoxicity at 2uM final concentration against transgenic Leishmania Mexicana promastigotes LmPfHT that are glucose transport deficient and complemented with the Plasmodium falciparum hexose transporter. Activity is measured by DNA content using SYBR green in vitro. The class given is functional.
Consider `COc1ccc2[nH]ccc(=NN=Cc3ccccc3)c2c1`, for which the inhibition came to 9.86%.

`O=c1cc(NCCCCNCc2cccc(Cl)c2)[nH]c2ccccc12`: the inhibition turned out to be 3.79%.

For `Cc1cc(=NN=Cc2ccc(Cl)cc2)c2cc(F)ccc2[nH]1`, the inhibition is 0.68%.

Take `Cc1cccc2nc(-c3ccc(-c4cccc(CNCCCN5CCCC5=O)c4)s3)[nH]c12`: the inhibition came to 2.33%.

`O=C(NCCCN1CCC(Cc2ccccc2)CC1)c1cc2c(Cl)nc3ccccc3c2s1`: the inhibition is 1.9%.

`CCn1ccc2c(N3CCCS3(=O)=O)cc(C(=O)N[C@@H](Cc3ccccc3)[C@H](O)CNC(C)(C)CCCC(C)C)cc21`: the inhibition worked out at 7.48%.

Take `Cc1cccc2nc(-c3ccc(-c4ccc(CN5CCC(C(N)=O)CC5)cc4)cc3)[nH]c12`: the inhibition came out at 5.37%.

In the case of `O=C(CCc1c[nH]cn1)Nc1cccc(-c2ccc(-c3nc4cc(F)ccc4[nH]3)s2)c1`, the inhibition was determined as 7.95%.

As to `O=C(Nc1ccc(Oc2ccc(OC(F)(F)F)cc2)cc1)c1ccco1`, the inhibition was determined as 1.49%.

Regarding `CC(=O)Nc1ccc(OCCN(Cc2ccccc2C(F)(F)F)c2ccc(C#N)c(C(F)(F)F)c2)cc1`, the inhibition stood at 16%.

As to `COc1ccc(-c2nc(NC(=O)Cc3ccc(OC)c(OC)c3)sc2C)cc1`, the inhibition was 3.07%.

Regarding `COc1ccc(NCCCNc2ccnc3ccccc23)cc1`, the inhibition amounted to 4.48%.

As for `Cc1nc2ccc3ccc(CNc4ccc5c(c4)CN([C@H](CCC(=O)O)C(=O)O)C5=O)cc3c2c(=O)[nH]1`, the inhibition amounted to 2.42%.

Turning to `Cc1cccc2nc(-c3ccc(-c4ccc(C(=O)NCCN5CCCC5)cc4)cc3)[nH]c12`, the inhibition is -1.27%.

Turning to `CC(C)(C)NCCN(Cc1ccc(-c2ccc(C(F)(F)F)cc2)cc1)C(=O)Cn1c(CCc2cccc(F)c2F)nc(=O)c2ccccc21`, the inhibition worked out at 5%.

As to `CC(C)CCN1CCCN(Cc2cccc(NC(=O)c3ccc(Cl)c(Cl)c3)c2)CC1`, the inhibition was -1.38%.

For `NC1CCN(c2nc(NCCc3ccc(O)cc3)nc(NCc3ccccc3-c3ccc(C(F)(F)F)cc3)n2)CC1`, the inhibition is 3.01%.

On to `NC(=O)c1cccc(C(=O)Nc2cccc(-c3ccc(-c4nc5ccccc5[nH]4)s3)c2)c1`, for which the inhibition is 1.48%.

On to `CCCCNC[C@@H](O)[C@H](Cc1ccccc1)NC(=O)c1cc(NCC)cc(N2CCCCS2(=O)=O)c1`, for which the inhibition turned out to be 2.9%.

Regarding `CCN1CCN(c2cc(C)c3cc(NC(=O)c4cccc(C(F)(F)F)c4)ccc3n2)CC1`, the inhibition came out at 3.29%.

As to `COC(=O)c1cccc(NC(=O)NCCNc2ccnc(Nc3ccc(F)cc3)n2)c1`, the inhibition came out at 3.02%.

Turning to `O=C(Nc1cc(F)cc(F)c1)N[C@H]1CCN(CCCCCNC(=O)C2CC2c2ccc(Cl)c(Cl)c2)C1` (stereo not given in full), the inhibition was 0.55%.

With `Cc1ccc(CN2CCN(Cc3cccc(NC(=O)c4ccc5ccccc5c4)c3)CC2)cc1C`, the inhibition was determined as 1.87%.

Consider `Cc1n[nH]c2cc(Nc3nccc(Nc4ccc(Oc5ccccc5)cc4)n3)ccc12`, for which the inhibition came out at 7.61%.

As to `CN(C(=O)c1cc2c(-c3cncnc3)cccc2[nH]1)c1ccccc1`, the inhibition was -0.81%.

Turning to `COc1ccc2c(c1)nc(CNC(=N)N)n2Cc1ccc(Cl)cc1`, the inhibition was 1.08%.

`CC(C)N(CCOc1ccc2c(c1)N(C(=O)Nc1ccc(Cl)c(Cl)c1)CC2)C(C)C`: the inhibition turned out to be 0.27%.

`COc1cccc(C(=O)OC2=C3CCC(=O)C3(C)CCC2=O)c1` (stereo not given): the inhibition is 4.65%.

In the case of `CC1(C)NC(N)=NC(=N)N1OCCCc1ccc(Cl)cc1Cl`, the inhibition is 1.95%.

For `CC1CN(c2nc(NCCc3ccc(O)cc3)nc(NCc3ccccc3-c3ccc(C(F)(F)F)cc3)n2)CC(C)N1` (stereo not given), the inhibition was determined as 4.62%.

Take `N=C(/N=C(/NCCCCCCN/C(=N\C(=N)Nc1ccc(Cl)cc1)N1CCCCC1)N1CCCCC1)Nc1ccc(Cl)cc1`: the inhibition was -2.65%.

As to `Cc1ccc(CN2CCCN(Cc3cccc(NC(=O)c4cc5ccccc5s4)c3)CC2)cc1C`, the inhibition turned out to be 0.71%.

As to `Cc1cccc2nc(-c3cccc(-c4ccc(NC(=O)C(C)CN5CCOCC5)cc4)c3)[nH]c12` (stereo not given), the inhibition came out at 2.93%.

With `COc1ccc(NC(=O)[C@H](CC(C)C)Nc2cc(C)nc(NCCOc3ccccc3)n2)cc1`, the inhibition is 2.71%.

As to `Cc1nnsc1C(=O)Nc1cccc(-c2csc(-c3nc4ccccc4[nH]3)c2)c1`, the inhibition turned out to be 3.19%.

Regarding `CC(C)NC[C@@H](O)[C@H](Cc1ccccc1)NC(=O)c1cc2c3c(c1)c(C(C)C)cn3CCS(=O)(=O)N2C`, the inhibition turned out to be 2.85%.

For the compound `COC(=O)C(Cc1ccccc1)C(CSCc1ccc(OC)cc1)C(=O)N[C@@H](C(=O)OC(C)(C)C)c1ccc(C(C)(C)C)cc1` (stereo not given in full), the inhibition came out at 4.41%.

As for `COc1ccc(-c2cnc3ccc(N4CCCC4)nn23)cc1OC`, the inhibition turned out to be 0.65%.

As for `COc1ccc2[nH]c(C)cc(=NN=Cc3ccncc3)c2c1`, the inhibition is -0.44%.

Turning to `CC(C)CCN1CCCN(Cc2ccc(C(=O)Nc3ccc(F)c(F)c3)cc2)CC1`, the inhibition came out at 4.65%.
